Inconclusive results are not listed. Calls of active or inactive are those of the source. Unless noted, calls come from the whole dose curve; as a rule, active = well fitted curve in either direction with a large enough effect (not every such curve was filed as active); inconclusive = small, poorly fitted or top-dose-only effect, or another doubt; inactive = flat fitted curve, though single readings scatter. Residues, ends and D or L forms follow the SMILES beside them.
How the values were obtained:
[1] = target: Lysosomal acid glucosylceramidase (Homo sapiens) (UniProt P04062); test: Glucocerebrosidase-p2 (AID 348; in the data active = potency below about 10 µM; note: potency is the fitted concentration of half-maximal effect); details: purified GBA, blue fluorogenic substrate, 40 min
Chain of Lysosomal acid glucosylceramidase (Homo sapiens) (P04062 whole entry, looked up): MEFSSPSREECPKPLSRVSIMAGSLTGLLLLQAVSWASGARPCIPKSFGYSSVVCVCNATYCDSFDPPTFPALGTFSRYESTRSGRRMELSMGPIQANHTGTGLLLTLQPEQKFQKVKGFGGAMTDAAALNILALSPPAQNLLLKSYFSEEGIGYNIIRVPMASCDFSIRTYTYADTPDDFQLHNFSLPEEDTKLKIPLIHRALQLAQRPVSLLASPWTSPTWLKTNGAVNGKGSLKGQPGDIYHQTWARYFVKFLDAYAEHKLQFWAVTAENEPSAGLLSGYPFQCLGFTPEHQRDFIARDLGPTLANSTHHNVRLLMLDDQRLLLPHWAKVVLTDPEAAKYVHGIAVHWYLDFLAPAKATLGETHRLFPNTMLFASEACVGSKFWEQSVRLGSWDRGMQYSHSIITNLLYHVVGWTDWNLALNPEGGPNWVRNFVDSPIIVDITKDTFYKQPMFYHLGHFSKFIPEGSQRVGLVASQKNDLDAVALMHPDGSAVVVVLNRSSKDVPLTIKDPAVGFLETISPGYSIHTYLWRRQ
In short: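 Compounds titrated from 0.6 nM upwards against 0.2 nM enzyme in pH 5.9 citric acid/KH2PO4, taurocholate, tween-20; blue fluorogenic substrate 80 uM, 40 min room temperature, stopped and read Ex 365/Em 440 for AC50.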

[2] = AP1 Signaling Pathway (AID 357); details: ME-180 AP-1-bla reporter, EGF-induced, beta-lactamase ratio, 5 h; at 7.69 µM (top of the series) unless noted;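 note: ME-180 reporter cells stimulated with EGF at its EC50 level; % is set by controls: 0 for no effect and ±100 for the full control effect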
In short: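 Beta-lactamase reporter under AP-1 response element, ME-180 background. Stimulus: EC50 EGF. Compound exposure 5 h, 37 °C. Detection: CCF4, 2.5 h RT, 460/530 nm. Values: AC50 from titration.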

[3] = NFAT Signaling Pathway (AID 444); details: Jurkat NFAT-bla M1, carbachol, beta-lactamase ratio, 5 h; at 7.69 µM (top of the series) unless noted;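 note: carbachol stimulus at about its EC50 of 1 µM final; % is set by controls: 0 for no effect and ±100 for the full control effect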
In short: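 Read-out: CCF4 FRET ratio (460 nm/530 nm) after 1 h RT dye loading, used for %activity and AC50 from titration series. Cells: Jurkat NFAT-β-lactamase/M1 line, treated with compound plus 1 uM carbachol for 5 h, 37 °C.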

[4] = Stat Signaling Pathway (AID 446); details: ME-180 SIE beta-lactamase reporter, IL-6 stimulated, 5 h; at 7.69 µM (top of the series) unless noted;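 note: ME-180 cervical cancer cells given 40 pM IL-6 alongside compound; SIE-controlled beta-lactamase reporter measured as 460/530 nm FRET emission ratio; % is set by controls: 0 for no effect and ±100 for the full control effect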
In short: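 Screening format detects activators and inhibitors alike: ME-180 SIE-bla cells stimulated at 40 pM IL-6 for 5 hrs with compound, then dual-emission beta-lactamase read at 405 nm excitation.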

[5] = target: Glucocorticoid receptor (Homo sapiens) (UniProt P04150); test: GR-GFP Redistribution (AID 450;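 active = compounds whose dose series gives a full or clear partial fitted curve of increased nuclear translocation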; note: potency is the fitted concentration of half-maximal effect); details: U2OS GR-GFP nuclear translocation, laser cytometry, 2 h
Chain of Glucocorticoid receptor (Homo sapiens) (P04150 whole entry, looked up, the tested form may be a part): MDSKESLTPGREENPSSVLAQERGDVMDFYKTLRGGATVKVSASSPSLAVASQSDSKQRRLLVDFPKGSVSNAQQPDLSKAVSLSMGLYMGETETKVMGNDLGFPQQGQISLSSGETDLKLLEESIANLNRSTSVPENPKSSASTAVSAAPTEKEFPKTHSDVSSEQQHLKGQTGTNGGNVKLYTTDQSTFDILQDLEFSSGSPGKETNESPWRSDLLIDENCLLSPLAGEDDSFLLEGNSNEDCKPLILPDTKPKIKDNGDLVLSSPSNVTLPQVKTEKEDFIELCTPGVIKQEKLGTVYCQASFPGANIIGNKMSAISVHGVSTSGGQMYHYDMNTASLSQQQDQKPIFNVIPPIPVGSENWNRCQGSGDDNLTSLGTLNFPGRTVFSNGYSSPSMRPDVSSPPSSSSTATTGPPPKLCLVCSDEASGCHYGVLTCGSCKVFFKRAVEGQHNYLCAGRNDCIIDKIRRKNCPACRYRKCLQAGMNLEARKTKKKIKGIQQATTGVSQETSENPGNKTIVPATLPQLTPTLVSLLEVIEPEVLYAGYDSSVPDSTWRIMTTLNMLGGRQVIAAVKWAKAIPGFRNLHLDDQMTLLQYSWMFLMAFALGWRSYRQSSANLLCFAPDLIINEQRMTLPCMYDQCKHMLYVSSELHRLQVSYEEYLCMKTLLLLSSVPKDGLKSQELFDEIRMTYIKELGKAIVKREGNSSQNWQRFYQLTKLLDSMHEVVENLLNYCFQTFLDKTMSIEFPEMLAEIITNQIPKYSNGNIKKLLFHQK

[6] = target: Glucocorticoid receptor (Homo sapiens) (UniProt P04150); test: GR-EFC Redistribution (AID 451; calls by dose curve; note: potency is the fitted concentration of half-maximal effect); details: CHO-K1 GR-EFC translocation, beta-gal luminescence, 2 h
In short: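 Translocation of GR-ED fusion to nuclear EA restores b-gal, read by luminescence after 1 h room-temperature detection. Engineered CHO-K1 biosensor cells, 1,000/well, exposed 2 h at 37 C to titrations up to 46 uM final.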

[7] = target: Mitogen-activated protein kinase 10 (Mus musculus) (UniProt Q61831); test: JNK3 AlphaScreen Assay (AID 530); details: JNK3 lysate, c-Jun phosphorylation; series mostly up to 11.4 µM;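 note: kinase came from lysate of stimulated human HepG2 cells; signal reports phosphorylation of biotinylated GST-cJun 1-79 at Ser73 with 10 µM ATP; % is set by controls: 0 for no effect and ±100 for the full control effect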
In short: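 Room-temperature AlphaScreen kinase assay; pre-activated HepG2 lysate as JNK3 source, biotin-GST-cJun(1-79) substrate, 10 uM ATP, compound 15 min preincubation.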

[8] = target: 3',5'-cyclic-AMP phosphodiesterase 4B (Homo sapiens) (UniProt Q07343); test: qHTS Assay for Inhibitors of PDE-IV (AID 607; active = well fitted activation curve with a large enough effect in the main read-out, with a control signal flat, not every such curve was filed as active; note: % of control where 0% means no effect); details: HEK293 ACTOne CNG channel cells, membrane potential fluorescence; series mostly up to 22.9 µM
Chain of 3',5'-cyclic-AMP phosphodiesterase 4B (Homo sapiens) (Q07343 whole entry, looked up): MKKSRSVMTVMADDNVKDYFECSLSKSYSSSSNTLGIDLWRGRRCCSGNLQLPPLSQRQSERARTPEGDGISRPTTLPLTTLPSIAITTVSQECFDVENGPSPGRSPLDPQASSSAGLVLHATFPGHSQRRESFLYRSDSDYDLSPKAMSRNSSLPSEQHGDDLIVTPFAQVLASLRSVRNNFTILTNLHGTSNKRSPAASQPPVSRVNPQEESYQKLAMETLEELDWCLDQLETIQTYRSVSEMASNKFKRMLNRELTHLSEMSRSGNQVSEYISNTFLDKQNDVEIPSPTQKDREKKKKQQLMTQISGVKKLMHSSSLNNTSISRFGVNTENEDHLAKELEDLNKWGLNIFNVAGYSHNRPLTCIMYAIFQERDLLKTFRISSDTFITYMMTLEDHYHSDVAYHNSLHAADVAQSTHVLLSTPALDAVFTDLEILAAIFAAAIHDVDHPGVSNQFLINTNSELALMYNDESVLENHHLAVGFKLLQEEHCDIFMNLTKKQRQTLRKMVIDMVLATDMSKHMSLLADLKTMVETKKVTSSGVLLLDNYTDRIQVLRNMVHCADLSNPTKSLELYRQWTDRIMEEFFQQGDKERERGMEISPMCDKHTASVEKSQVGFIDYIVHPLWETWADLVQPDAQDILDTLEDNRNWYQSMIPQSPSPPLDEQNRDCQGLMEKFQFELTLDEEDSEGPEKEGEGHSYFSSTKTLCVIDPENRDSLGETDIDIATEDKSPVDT
In short: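 The readout is membrane depolarisation from a cAMP-sensing CNG channel, detected with a potential dye at ex 535/em 590. Cells were HEK293-derived (endogenous PDE-IV) at 1000 cells/well, titrated up to 22.9 uM final.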

c1ccc(B2OC[C@@H]3OB(c4ccccc4)O[C@H]([C@@H]4COB(c5ccccc5)O4)[C@@H]3O2)cc1
inactive: Potency [1] > 11.4 µM | activity change, negative = inhibition [2] -8.96% | activity change, negative = inhibition [3] 19.9% | activity, negative = inhibition [4] -6.35% | Potency [5] > 46 µM | Potency [6] > 9.22 µM | Potency [7] | Potency [8]

O=C(O)C(Cl)(c1ccccc1)c1ccccc1
inactive: Potency [1] > 11.4 µM | activity change, negative = inhibition [2] 1.69% | activity change, negative = inhibition [3] 6.6% | activity, negative = inhibition [4] -5.62% | Potency [5] > 46 µM | Potency [6] > 9.22 µM | Potency [7] | Potency [8]

O=C1c2ccccc2-c2ccc(N=[N+]([O-])c3ccc4c(c3)C(=O)c3ccccc3-4)cc21
inactive: Potency [1] > 11.4 µM | activity change, negative = inhibition [2] 5.38% | activity change, negative = inhibition [3] 10.2% | activity, negative = inhibition [4] 7.21% | Potency [5] > 46 µM | Potency [6] > 9.22 µM | Potency [7] | Potency [8]

S=c1[nH]nc(SCc2ccccc2Cl)c2[nH]cnc12
inactive: Potency [1] > 11.4 µM | activity change, negative = inhibition [2] -6.3% | activity change, negative = inhibition [3] 0.186% | activity, negative = inhibition [4] -8.85% | Potency [5] > 46 µM | Potency [6] > 9.22 µM | Potency [7] | Potency [8]

Nc1nc(N)c(N=Nc2ccc(C(=O)O)c(O)c2)c(N)n1
inactive: Potency [1] > 11.4 µM | activity change, negative = inhibition [2] 2.15% | activity change, negative = inhibition [3] 15.4% | activity, negative = inhibition [4] -2.93% | Potency [5] > 46 µM | Potency [6] > 9.22 µM | Potency [7] | Potency [8]

O=C(O)[C@H]1CCc2ccc3ccccc3c2[C@H]1c1cccc2ccccc12
inactive: Potency [1] > 11.4 µM | activity change, negative = inhibition [2] -12.8% | activity change, negative = inhibition [3] -25.8% | activity, negative = inhibition [4] -8.82% | Potency [5] > 46 µM | Potency [6] > 9.22 µM | Potency [7] | Potency [8]

O=C(O)C/C=C\CC(=O)O
inactive: Potency [1] > 11.4 µM | activity change, negative = inhibition [2] -4.27% | activity change, negative = inhibition [3] 2.57% | activity, negative = inhibition [4] 1.96% | Potency [5] > 46 µM | Potency [6] > 9.22 µM | Potency [7] | Potency [8]

O=C(O)/C(Cc1cn[nH]n1)=N\O
inactive: Potency [1] > 11.4 µM | activity change, negative = inhibition [2] 16.4% | activity change, negative = inhibition [3] 0.206% | activity, negative = inhibition [4] 1.63% | Potency [5] > 46 µM | Potency [6] > 9.22 µM | Potency [7] | Potency [8]

N=C(N)C(N=Nc1ccccc1)C(=N)N (stereo not drawn)
inactive: Potency [1] > 11.4 µM | activity change, negative = inhibition [2] 1.88% | activity change, negative = inhibition [3] 3.59% | activity, negative = inhibition [4] 1.6% | Potency [5] > 46 µM | Potency [6] > 9.22 µM | Potency [7] | Potency [8]

CN(C)Cc1nsc(N(C)C)n1
inactive: Potency [1] > 11.4 µM | activity change, negative = inhibition [2] 6.96% | activity change, negative = inhibition [3] 0.0247% | activity, negative = inhibition [4] 11.1% | Potency [5] > 46 µM | Potency [6] > 9.22 µM | Potency [7] | Potency [8]

C/C(=N/NC(=O)c1ccncc1)c1ccccc1Cl
inactive: Potency [1] > 11.4 µM | activity change, negative = inhibition [2] 12.5% | activity change, negative = inhibition [3] 8.3% | activity, negative = inhibition [4] -2.05% | Potency [5] > 46 µM | Potency [6] > 9.22 µM | Potency [7] | Potency [8]

c1ccc(CCNCc2ccco2)nc1
inactive: Potency [1] > 11.4 µM | activity change, negative = inhibition [2] 3.76% | activity change, negative = inhibition [3] -2.01% | activity, negative = inhibition [4] 1.92% | Potency [5] > 46 µM | Potency [6] > 9.22 µM | Potency [7] | Potency [8]

NC1(C(=O)NC2(C(=O)O)CCCC2)CCCC1 (HELM PEPTIDE1{[NC1(C(=O)[*:2])CCCC1].[O=C(O)C1(N[*:1])CCCC1]}$$$$V2.0)
inactive: Potency [1] > 11.4 µM | activity change, negative = inhibition [2] 2.4% | activity change, negative = inhibition [3] -2.57% | activity, negative = inhibition [4] 8.97% | Potency [5] > 46 µM | Potency [6] > 9.22 µM | Potency [7] | Potency [8]

O=C(O)CN(CC(=O)O)c1ccccc1
inactive: Potency [1] > 11.4 µM | activity change, negative = inhibition [2] 7.7% | activity change, negative = inhibition [3] 8.14% | activity, negative = inhibition [4] 13.6% | Potency [5] > 46 µM | Potency [6] > 9.22 µM | Potency [7] | Potency [8]

Clc1cccc(Cl)c1C(Nc1nncs1)Nc1nncs1
inactive: Potency [1] > 11.4 µM | activity change, negative = inhibition [2] -1.25% | activity change, negative = inhibition [3] 2.41% | activity, negative = inhibition [4] -3.83% | Potency [5] > 46 µM | Potency [6] > 9.22 µM | Potency [7] | Potency [8]

CN(C)CCCSc1nc2ccccc2[nH]1
inactive: Potency [1] > 11.4 µM | activity change, negative = inhibition [2] -0.00775% | activity change, negative = inhibition [3] -10.2% | activity, negative = inhibition [4] 3.11% | Potency [5] > 46 µM | Potency [6] > 9.22 µM | Potency [7] | Potency [8]

NC(N)=NCCCC(=O)O
inactive: Potency [1] > 11.4 µM | activity change, negative = inhibition [2] -2.56% | activity change, negative = inhibition [3] 13.2% | activity, negative = inhibition [4] 4.79% | Potency [5] > 46 µM | Potency [6] > 9.22 µM | Potency [7] | Potency [8]

CC(=O)c1ccc(O)c(CN(C2CCCCC2)C2CCCCC2)c1O
inactive: Potency [1] > 11.4 µM | activity change, negative = inhibition [2] -2.68% | activity change, negative = inhibition [3] 16% | activity, negative = inhibition [4] -1.55% | Potency [5] > 46 µM | Potency [6] > 9.22 µM | Potency [7] | Potency [8]

O=C(CSC1=NCCN1)c1ccccc1
inactive: Potency [1] > 11.4 µM | activity change, negative = inhibition [2] -0.79% | activity change, negative = inhibition [3] -8.06% | activity, negative = inhibition [4] -8.19% | Potency [5] > 46 µM | Potency [6] > 9.22 µM | Potency [7] | Potency [8]

CC(NC(=O)c1ccccc1)(C(=O)O)C(=O)O
inactive: Potency [1] > 11.4 µM | activity change, negative = inhibition [2] 2.23% | activity change, negative = inhibition [3] -6.87% | activity, negative = inhibition [4] 14.4% | Potency [5] > 46 µM | Potency [6] > 9.22 µM | Potency [7] | Potency [8]

O=C(O)CCSCc1ccc(I)cc1
inactive: Potency [1] > 11.4 µM | activity change, negative = inhibition [2] 2.76% | activity change, negative = inhibition [3] 1.51% | activity, negative = inhibition [4] 4.16% | Potency [5] > 46 µM | Potency [6] > 9.22 µM | Potency [7] | Potency [8]

NS(=O)(=O)c1ccc(NCc2cnc3ccccc3c2)cc1
inactive: Potency [1] > 11.4 µM | activity change, negative = inhibition [2] -2.59% | activity change, negative = inhibition [3] 13.4% | activity, negative = inhibition [4] 0.424% | Potency [5] > 46 µM | Potency [6] > 9.22 µM | Potency [7] | Potency [8]

CC(C)CN(CC#N)CC(C)C
inactive: Potency [1] > 11.4 µM | activity change, negative = inhibition [2] 6.22% | activity change, negative = inhibition [3] 12.7% | activity, negative = inhibition [4] 5.79% | Potency [5] > 46 µM | Potency [6] > 9.22 µM | Potency [7] | Potency [8]

O=C(O)c1cccc(C[C@H](Br)C(=O)O)c1
inactive: Potency [1] > 11.4 µM | activity change, negative = inhibition [2] 3.81% | activity change, negative = inhibition [3] 14.3% | activity, negative = inhibition [4] 9.47% | Potency [5] > 46 µM | Potency [6] > 9.22 µM | Potency [7] | Potency [8]

NNC(=O)CS(=O)(=O)Nc1ncccn1
inactive: Potency [1] > 11.4 µM | activity change, negative = inhibition [2] -0.0437% | activity change, negative = inhibition [3] 3.94% | activity, negative = inhibition [4] -3.75% | Potency [5] > 46 µM | Potency [6] > 9.22 µM | Potency [7] | Potency [8]

CC[C@@H](c1ccc2cc(O)ccc2c1)C(C)(C)C(=O)O
inactive: Potency [1] > 11.4 µM | activity change, negative = inhibition [2] -1.38% | activity change, negative = inhibition [3] 8.96% | activity, negative = inhibition [4] 6.79% | Potency [5] > 46 µM | Potency [6] > 9.22 µM | Potency [7] | Potency [8]

— PubChem BioAssay (NCATS)
